SMILES strings stand for the structures.

In test [1] the test system is HT29 RNF43 G659fs (RNF43 659mut, CRISPR-edited). Kind of test: cell viability activity relative to DMSO (negative = inhibition); higher = more viable cells (less growth inhibition). Particulars: 5 µM; 96 h. The procedure:
(§1)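 Broad Repurposing Library primary screen at a single dose of 5 uM. HT29 sg-Ctrl and HT29 RNF43 G659fs CRISPR-edited isogenic cells were seeded at 2500 cells/well in 384-well plates in duplicate and treated for 96 h. Viability was read by CellTiter-Glo and reported as % activity relative to DMSO, with MG132 as the positive control (negative = growth inhibition).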

Test [2] relates to HT29 sg-Ctrl (RNF43 wildtype). The description is as above. The conditions noted are these: 5 µM; 96 h. The procedure:
as §1

`CC(C)(C)c1nc(-c2cccc(NS(=O)(=O)c3c(F)cccc3F)c2F)c(-c2ccnc(N)n2)s1`: the cell viability activity in test [1] was -69.4%; in test [2], -68.4%.
With `Cc1ccc2c(Br)cc(Br)c(OC(=O)c3ccccc3)c2n1`, the cell viability activity was -27.6% in test [1] and -34.5% in test [2].
On to `N=C(NCCCCCCNC(=N)NC(=N)Nc1ccc(Cl)cc1)NC(=N)Nc1ccc(Cl)cc1`, for which the values for the cell viability activity in test [1] and in test [2] were -45.1% and -24.9%, respectively.
With `COCCN1CCN(Cc2ccc(-c3n[nH]c4c3C(=O)c3c(NC(=O)NN5CCOCC5)cccc3-4)cc2)CC1`, the cell viability activity in test [1] was -78.2%; in test [2], -79.4%.
`Nc1ncnc2c1c(-c1cnc3[nH]ccc3c1)nn2C1CCCC1`: the cell viability activity was -84.8% in test [1] and -78.7% in test [2].
Consider `C[C@@H](Oc1cc(-c2cnn(C3CCNCC3)c2)cnc1N)c1c(Cl)ccc(F)c1Cl`, for which the cell viability activity in test [1] was -97.1%; in test [2], -95.4%.
Turning to `Cc1cc(Nc2ccc(NC(=O)c3ccc(Nc4ccnc5ccccc45)cc3)cc2)nc(N)n1`, the cell viability activity in test [1] was -91%; in test [2] it was -93.7%.
As to `CN(C)CCOc1ccc(/C(=C(/CCCl)c2ccccc2)c2ccccc2)cc1`, the cell viability activity was -85.2% in test [1] and -82.8% in test [2].
As for `CC(=O)c1cc2c(o1)C(=O)c1ccccc1C2=O`, the cell viability activity in test [1] was -97.1%; in test [2] it was -96.4%.
The matching figures for `NC1(c2ccc(-c3nc4ccn5c(=O)[nH]nc5c4cc3-c3ccccc3)cc2)CCC1`: -42.7% and -39.4%.
Take `CC1=C(C(=O)OC2CCCCC2)C(c2ccc([N+](=O)[O-])cc2)C2=C(CC(C)(C)CC2=O)N1` (stereo not drawn): the cell viability activity was -27.1% in test [1] and -15.6% in test [2].
The matching figures for `COc1ccc(-c2cc3nccn3c(Nc3ncccc3C(N)=O)n2)cc1OC`: -27.9% and -32.6%.
For the compound `Cc1ccc(C(=O)Nc2ccc(CN3CCN(C)CC3)c(C(F)(F)F)c2)cc1C#Cc1cnc2[nH]ncc2c1`, the cell viability activity in test [1] is -96.2%; in test [2], -94%.
With `COC(=O)Nc1nc2cc(C(=O)c3cccs3)ccc2[nH]1`, the values for the cell viability activity in test [1] and in test [2] were -64.5% and -78.3%, respectively.
Consider `CCCCc1oc2ccccc2c1C(=O)c1cc(I)c(OCCN(CC)CC)c(I)c1`, for which the cell viability activity in test [1] was -99.4%; in test [2] it was -98.9%.
Regarding `CCCCCCCCN=c1ccn(CCCCCCCCCCn2ccc(=NCCCCCCCC)cc2)cc1`, the cell viability activity in test [1] was -94.6%; in test [2], -92.1%.
As for `CO[C@@H](C)Cn1c(=O)n(C)c2cnc3ccc(-c4cncc(C(C)(C)O)c4)cc3c21`, the results for the cell viability activity in test [1] and in test [2] were -81.7% and -78.6%, respectively.
Consider `C#Cc1cccc(Nc2ncnc3cc(OC)c(OCCCCCCC(=O)NO)cc23)c1`, for which the cell viability activity in test [1] is -90.3%; in test [2], -71%.
For the compound `c1ccc(CNc2nc(NCc3ccccc3)c3ccccc3n2)cc1`, the cell viability activity was -22% in test [1] and -41% in test [2].
The matching figures for `Cc1ccccc1CN1C(=O)C2=C(CCN(Cc3ccccc3)C2)N2CCN=C12`: -72.9% and -76.7%.
Take `CC(C)C[C@H](NC(=O)[C@H](CCc1ccccc1)NC(=O)CN1CCOCC1)C(=O)N[C@@H](Cc1ccccc1)C(=O)N[C@@H](CC(C)C)C(=O)[C@@]1(C)CO1`: the values for the cell viability activity in test [1] and in test [2] were -97.1% and -96.6%, respectively.
As to `Cc1nc(=O)c2cc(CN(C)c3ccc(C(=O)N[C@@H](CCC(=O)O)C(=O)O)s3)ccc2[nH]1`, the cell viability activity is -60.2% in test [1] and -60.9% in test [2].
Regarding `COc1cc(N2CCC(N)CC2)ccc1Nc1ncc(Cl)c(-c2c[nH]c3ccccc23)n1`, the cell viability activity in test [1] is -95.8%; in test [2], -95.7%.
For the compound `Nc1nc(Cl)nc2c1ncn2[C@@H]1O[C@H](CO)[C@@H](O)[C@@H]1F`, the cell viability activity in test [1] is -30.3%; in test [2], -63.4%.
In the same order, the values of `CCNC(=O)Nc1ccc(-c2nc3c(c(N4CCOC[C@@H]4C)n2)CCN(C2COC2)C3)cc1` are -36.7% and -22%.
For `C[C@@H](Oc1ccc2[nH]nc(/C=C/c3cnn(CCO)c3)c2c1)c1c(Cl)cncc1Cl`, the cell viability activity in test [1] was -87.9%; in test [2], -88.8%.
On to `NC1(Cc2ccc(Cl)cc2)CCN(c2ncnc3[nH]ccc23)CC1`, for which the figures for the cell viability activity in test [1] and in test [2] were -39.2% and -20.8%, respectively.
In the case of `CC1(C)CC[C@]2(C(=O)O)CC[C@]3(C)[C@H](C(=O)C=C4[C@@]5(C)C=C(C#N)C(=O)C(C)(C)[C@@H]5CC[C@]43C)[C@@H]2C1`, the cell viability activity was -88.2% in test [1] and -82.9% in test [2].
In the case of `CN[C@H]1CN(c2ccc3c(=O)c(C(=O)O)cn(-c4nccs4)c3n2)C[C@@H]1OC`, the cell viability activity was -60.3% in test [1] and -30.9% in test [2].
In the case of `C[C@@H]1COCCN1c1cc(=O)n2c(n1)N(Cc1cncc(Cl)c1)[C@H](C(F)(F)F)CC2`, the cell viability activity was -57.9% in test [1] and 1.22% in test [2].
For the compound `NC(=O)Nc1cc(-c2cccc(F)c2)sc1C(=O)N[C@H]1CCCNC1`, the cell viability activity in test [1] was -79.6%; in test [2], -32.6%.
For the compound `CCCCC/N=c1\ccn(Cc2ccccc2)c2ccccc12`, the cell viability activity was -62.5% in test [1] and -45.4% in test [2].
With `CC(=O)c1c(C)c2cnc(Nc3ccc(N4CCNCC4)cn3)nc2n(C2CCCC2)c1=O`, the values for the cell viability activity in test [1] and in test [2] were -37.2% and -48.4%, respectively.
In the same order, the values of `O=C1/C(=C/c2ccccc2)C(NC2CCCCC2)c2ccccc21` (stereo not drawn) are -91.7% and -74.6%.
Take `CC(C)c1ccc(C(=O)N=C(N)N)cc1S(C)(=O)=O`: the cell viability activity in test [1] is -25.7%; in test [2], -5.71%.
In the case of `NNc1nncc2ccccc12`, the figures for the cell viability activity in test [1] and in test [2] were -46.5% and -40.8%, respectively.
On to `CCCCCCCCCCCC[N+](C)(C)CCOc1ccccc1`, for which the cell viability activity in test [1] is -84.4%; in test [2] it was -91.5%.
On to `CN(C)C/C=C/C(=O)Nc1cc2c(Nc3ccc(F)c(Cl)c3)ncnc2cc1O[C@H]1CCOC1`, for which the results for the cell viability activity in test [1] and in test [2] were -26.4% and -19.3%, respectively.
The matching figures for `CS[C@H]1SC[C@H]2C(=O)N(C)[C@@H](C(C)C)C(=O)OC[C@@H](NC(=O)c3cnc4ccccc4n3)C(=O)N[C@@H](C)C(=O)N(C)[C@@H]1C(=O)N(C)[C@@H](C(C)C)C(=O)OC[C@@H](NC(=O)c1cnc3ccccc3n1)C(=O)N[C@@H](C)C(=O)N2C`: -88% and -86.6%.

The values above are taken from the supplement of paper PMC9177965.
